Test results published in PubChem BioAssay (NCI).
This is part of a sample that, as a whole, favours compounds with a hit. Of some 79,000 tested, about 15% had one in any assay. Calls of active or inactive are those of the source. Rule as the data show it: active = growth inhibition above about 70%; inactive = the rest.

How the values were obtained:
[1] = NCI Yeast Anticancer Drug Screen. Data for the wt1 strain (AID 149);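 also: 0% = growth of vehicle-treated wt1 cultures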; conditions: S. cerevisiae wt1 strain (SPY 50644) growth inhibition, stronger effect = higher value
How it was run: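 Yeast wt1 strain exposed to compounds; growth inhibition measured relative to vehicle-treated controls.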

[2] = NCI Yeast Anticancer Drug Screen. Data for the rad50EPP+ strain (AID 151);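 also: 0% = growth of vehicle-treated control cultures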; conditions: S. cerevisiae rad50 mutant strain, stronger effect = higher value
How it was run: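 Growth inhibition read against vehicle controls in rad50EPP+ yeast, a strain altered in DNA damage repair, after compound exposure.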

[3] = NCI Yeast Anticancer Drug Screen. Data for the mgt1 strain (AID 153); conditions: S. cerevisiae mgt1 mutant growth inhibition, stronger effect = higher value
How it was run: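 mgt1 yeast grown with test compound; read-out is growth inhibition versus vehicle-treated cultures.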

[4] = NCI Yeast Anticancer Drug Screen. Data for the rad50 strain (AID 155);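 also: 0% = growth of vehicle-only cultures of the same strain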; conditions: S. cerevisiae rad50 strain growth inhibition, stronger effect = higher value
How it was run: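 Yeast carrying a defined DNA repair defect were exposed to test compounds, and growth was compared with vehicle-treated controls to give percent inhibition.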

[5] = NCI Yeast Anticancer Drug Screen. Data for the mec2-1 strain (AID 157); conditions: S. cerevisiae mec2-1 strain, stronger effect = higher value
How it was run: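 Yeast mec2-1 mutant treated with compound. Readout: growth inhibition vs vehicle controls.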

[6] = NCI Yeast Anticancer Drug Screen. Data for the rad14 strain (AID 159);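 also: 0% = growth of vehicle-treated control cultures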; conditions: S. cerevisiae rad14 strain growth inhibition, stronger effect = higher value
How it was run: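 Yeast cells carrying a defined DNA-repair defect were exposed to compounds, and growth inhibition was calculated relative to vehicle-treated control cultures.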

[7] = NCI Yeast Anticancer Drug Screen. Data for the sgs1 mgt1 strain (AID 161);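 also: 0% = growth of cultures given vehicle only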; conditions: S. cerevisiae sgs1 mgt1 strain, stronger effect = higher value
How it was run: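 Test agents were incubated with a DNA-repair-mutant yeast strain. Growth was then read and compared against vehicle-treated controls.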

[8] = NCI Yeast Anticancer Drug Screen. Data for the CLN2oe strain (AID 163);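 also: 0% = growth of vehicle-only control cultures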; conditions: S. cerevisiae CLN2oe strain, stronger effect = higher value
How it was run: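 Read-out: yeast growth inhibition, expressed relative to vehicle-only controls. The strain bears an engineered cell-cycle alteration.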

[9] = NCI Yeast Anticancer Drug Screen. Data for the cln2 rad14 strain (AID 165);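 also: 0% = growth equal to vehicle treated cultures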; conditions: S. cerevisiae cln2 rad14 strain, stronger effect = higher value
How it was run: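 cln2 rad14 yeast strain; compound exposure; growth inhibition read vs vehicle controls.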

[10] = NCI Yeast Anticancer Drug Screen. Data for the bub3 strain (AID 167); conditions: S. cerevisiae bub3 mutant strain, stronger effect = higher value
How it was run: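 Compounds were applied to a genetically altered yeast strain carrying a cell-cycle control defect. Growth inhibition was scored against vehicle-treated controls.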

[11] = NCI Yeast Anticancer Drug Screen. Data for the wt2 strain (AID 169);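 also: 0% = growth of vehicle-treated yeast cultures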; conditions: S. cerevisiae wt2 strain growth inhibition, stronger effect = higher value
How it was run: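 Read-out: growth inhibition versus vehicle-treated control cultures after compound exposure of the yeast strain.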

[12] = NCI Yeast Anticancer Drug Screen. Data for the mlh1 strain (AID 171);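 also: 0% = growth of vehicle-treated control cultures of the same strain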; conditions: S. cerevisiae mlh1 strain growth inhibition, stronger effect = higher value
How it was run: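 Read-out: growth inhibition versus vehicle controls. Strain: engineered yeast with a defined DNA repair or cell cycle defect, compound-treated.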

[13] = NCI Yeast Anticancer Drug Screen. Data for the sgs1 strain (AID 173);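 also: 0% = growth of vehicle-only control cultures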; conditions: S. cerevisiae sgs1 mutant, stronger effect = higher value
How it was run: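 Read-out: yeast growth inhibition relative to vehicle controls, following compound exposure of a strain with a defined DNA repair/cell cycle alteration.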

[14] = NCI Yeast Anticancer Drug Screen. Data for the mlh1 rad18 strain (AID 175); conditions: S. cerevisiae mlh1 rad18 strain growth inhibition, stronger effect = higher value
How it was run: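 Yeast w/ defined DNA-repair lesions; compound exposure; growth vs vehicle controls → % inhibition.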

[15] = NCI Yeast Anticancer Drug Screen. Data for the rad18 strain (AID 177); conditions: S. cerevisiae rad18 mutant growth inhibition, stronger effect = higher value
How it was run: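 Readout: growth inhibition vs vehicle controls. Cells: genetically altered yeast strain, DNA repair defect.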

[16] = at 5.0 µM (retest, dose inferred, filed as 0.5)
[17] = at 50.0 µM (retest, dose inferred, filed as 5.0)

Measured: growth inhibition

CC(C)N(CCCNc1c2ccccc2nc2cccc([N+](=O)[O-])c12)C(C)C
active: [1]; at 33.0 µM 94% | [1]; at 100.0 µM 98% | [2]; at 3.7 µM 86% | [2]; at 11.0 µM 93% | [2]; at 33.0 µM 95% | [2]; at 100.0 µM 96% | [3]; at 33.0 µM 97% | [3]; at 100.0 µM 99% | [4]; at 3.7 µM 82% | [4]; [16] 86% | [4]; at 11.0 µM 92% | [4]; at 33.0 µM 94% | [4]; [17] 98% | [4]; at 50.0 µM 92.8% | [4]; at 100.0 µM 97% | [5]; at 3.7 µM 76% | [5]; [16] 88% | [5]; at 11.0 µM 97% | [5]; at 33.0 µM 98% | [5]; [17] 99% | [5]; at 50.0 µM 94.5% | [5]; at 100.0 µM 99% | [6]; at 1.2 µM 93% | [6]; at 3.7 µM 98% | [6]; at 11.0 µM 99% | [6]; at 33.0 µM 99% | [6]; at 100.0 µM 99% | [7]; [16] 91% | [7]; [17] 98% | [7]; at 50.0 µM 94.5% | [8]; at 33.0 µM 91% | [8]; at 100.0 µM 96% | [9]; [16] 97% | [9]; [17] 98% | [9]; at 50.0 µM 95.7% | [10]; at 33.0 µM 90% | [10]; [17] 97% | [10]; at 100.0 µM 98% | [11]; at 33.0 µM 96% | [11]; at 100.0 µM 98% | [12]; at 11.0 µM 72% | [12]; at 33.0 µM 96% | [12]; at 100.0 µM 98% | [13]; at 1.2 µM 80% | [13]; at 3.7 µM 91% | [13]; at 11.0 µM 95% | [13]; at 33.0 µM 97% | [13]; at 100.0 µM 98% | [14]; [16] 93% | [14]; [17] 98% | [14]; at 50.0 µM 95.9% | [15]; at 1.2 µM 95% | [15]; at 3.7 µM 95% | [15]; at 11.0 µM 95% | [15]; at 33.0 µM 95% | [15]; at 100.0 µM 98%
inactive: [1]; at 1.2 µM 0% | [1]; at 3.7 µM 5% | [1]; at 11.0 µM 43% | [2]; at 1.2 µM 52% | [3]; at 1.2 µM -1% | [3]; at 3.7 µM 8% | [3]; at 11.0 µM 67% | [4]; at 1.2 µM 42% | [5]; at 1.2 µM 12% | [8]; at 1.2 µM -9% | [8]; at 3.7 µM -12% | [8]; at 11.0 µM 51% | [10]; at 1.2 µM -20% | [10]; at 3.7 µM -18% | [10]; [16] -10% | [10]; at 11.0 µM 17% | [10]; at 50.0 µM 33.5% | [11]; at 1.2 µM 1% | [11]; at 3.7 µM 14% | [11]; at 11.0 µM 68% | [12]; at 1.2 µM 6% | [12]; at 3.7 µM 14%
